The full data set covers some 8,800 targets. This sample favours those with a hit. About 0.5% of all pairs of compound and target were hits.
Key:
Assay in all cases: log2 fold change, soluble protein after heating vs DMSO (PISA); higher = thermal stabilisation; K562 lysate, 10 uM; active = over 0.2 and 3.5 SD of the protein, either way, in both replicates (recomputed)
vemurafenib = compound: CCCS(=O)(=O)Nc1ccc(F)c(C(=O)c2c[nH]c3ncc(-c4ccc(Cl)cc4)cc23)c1F [vemurafenib]
Outline: (§1)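 Dounce homogenisation of K562 pellets in PBS pH 7.4 with 1 mM MgCl2 produced a crude extract, used at 1 mg/mL protein. Exposure to 10 μM compound lasted 30 min, and aliquots were then heated for 3 min across 48°C-58°C, pooled and brought to 0.5% NP-40 at 4°C. The supernatant after 21,000xg for 90 min was quantified by TMTpro 16plex LC-MS/MS with channel sums equalised. Duplicate values are given as log-two fold change in thermal stability relative to solvent controls.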

[1] = compound: CCCS(=O)(=O)Nc1ccc(F)c(C(=O)c2c[nH]c3ncc(Cl)cc23)c1F
Outline: as §1

barasertib = compound: CCN(CCCOc1ccc2c(Nc3cc(CC(=O)Nc4cccc(F)c4)[nH]n3)ncnc2c1)CCOP(=O)(O)O [barasertib]
Outline: as §1

[2] = compound: CC[C@@H]1C(=O)N(C)c2cnc(Nc3ccc(C(=O)NC4CCN(C)CC4)cc3OC)nc2N1C1CCCC1
Outline: as §1

volasertib = compound: CC[C@@H]1C(=O)N(C)c2cnc(Nc3ccc(C(=O)N[C@H]4CC[C@H](N5CCN(CC6CC6)CC5)CC4)cc3OC)nc2N1C(C)C [volasertib]
Outline: as §1

[3] = compound: CCn1c(C(=O)N(C2CC2)C2CC2)cc2c3c(ncn3C)c(Nc3cc(C)n(C)n3)nc21
Outline: as §1

[4] = compound: CCn1cc(-c2ccnc3[nH]c(-c4cccc(CN(C)C)c4)cc23)c(-c2ccc(NC(=O)N(C)C)cc2)n1
Outline: as §1

[5] = compound: CN1CCC(CNc2ccc3ncc(-c4cccc(OC(F)(F)F)c4)n3n2)CC1
Outline: as §1

saracatinib = compound: CN1CCN(CCOc2cc(OC3CCOCC3)c3c(Nc4c(Cl)ccc5c4OCO5)ncnc3c2)CC1 [saracatinib]
Outline: as §1

sotrastaurin = compound: CN1CCN(c2nc(C3=C(c4c[nH]c5ccccc45)C(=O)NC3=O)c3ccccc3n2)CC1 [sotrastaurin]
Outline: as §1

Measured: log2 fold change

R3HCC1 (UniProt Q9Y3T6)
inactive: vemurafenib 0.07 | [1] 0.036 | barasertib 0.009 | [2] 0.044 | volasertib -0.015 | [3] -0.022 | [4] -0.066 | [5] 0.082 | saracatinib 0.029 | sotrastaurin 0.021

RPS6KA1 (UniProt Q15418)
inactive: vemurafenib -0.037 | [1] -0.004 | barasertib -0.006 | [2] 0.037 | volasertib 0.029 | [3] 0.019 | [4] -0.004 | [5] 0.116 | saracatinib 0.101 | sotrastaurin 0.103

RAB8B (UniProt Q92930)
UniProt Q92930, sequence (Q92930 whole entry, looked up): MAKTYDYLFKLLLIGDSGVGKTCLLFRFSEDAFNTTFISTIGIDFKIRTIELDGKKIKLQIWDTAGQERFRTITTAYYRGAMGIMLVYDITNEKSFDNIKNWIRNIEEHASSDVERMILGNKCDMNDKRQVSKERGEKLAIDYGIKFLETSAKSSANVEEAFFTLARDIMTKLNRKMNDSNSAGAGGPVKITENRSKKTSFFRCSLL
inactive: vemurafenib -0.137 | [1] 0 | barasertib -0.036 | [2] 0.028 | volasertib -0.036 | [3] 0.007 | [4] 0.252 | [5] -0.142 | saracatinib 0.08 | sotrastaurin -0.024

SEC24D isoform 2 (UniProt O94855)
UniProt O94855, sequence (O94855 whole entry, looked up): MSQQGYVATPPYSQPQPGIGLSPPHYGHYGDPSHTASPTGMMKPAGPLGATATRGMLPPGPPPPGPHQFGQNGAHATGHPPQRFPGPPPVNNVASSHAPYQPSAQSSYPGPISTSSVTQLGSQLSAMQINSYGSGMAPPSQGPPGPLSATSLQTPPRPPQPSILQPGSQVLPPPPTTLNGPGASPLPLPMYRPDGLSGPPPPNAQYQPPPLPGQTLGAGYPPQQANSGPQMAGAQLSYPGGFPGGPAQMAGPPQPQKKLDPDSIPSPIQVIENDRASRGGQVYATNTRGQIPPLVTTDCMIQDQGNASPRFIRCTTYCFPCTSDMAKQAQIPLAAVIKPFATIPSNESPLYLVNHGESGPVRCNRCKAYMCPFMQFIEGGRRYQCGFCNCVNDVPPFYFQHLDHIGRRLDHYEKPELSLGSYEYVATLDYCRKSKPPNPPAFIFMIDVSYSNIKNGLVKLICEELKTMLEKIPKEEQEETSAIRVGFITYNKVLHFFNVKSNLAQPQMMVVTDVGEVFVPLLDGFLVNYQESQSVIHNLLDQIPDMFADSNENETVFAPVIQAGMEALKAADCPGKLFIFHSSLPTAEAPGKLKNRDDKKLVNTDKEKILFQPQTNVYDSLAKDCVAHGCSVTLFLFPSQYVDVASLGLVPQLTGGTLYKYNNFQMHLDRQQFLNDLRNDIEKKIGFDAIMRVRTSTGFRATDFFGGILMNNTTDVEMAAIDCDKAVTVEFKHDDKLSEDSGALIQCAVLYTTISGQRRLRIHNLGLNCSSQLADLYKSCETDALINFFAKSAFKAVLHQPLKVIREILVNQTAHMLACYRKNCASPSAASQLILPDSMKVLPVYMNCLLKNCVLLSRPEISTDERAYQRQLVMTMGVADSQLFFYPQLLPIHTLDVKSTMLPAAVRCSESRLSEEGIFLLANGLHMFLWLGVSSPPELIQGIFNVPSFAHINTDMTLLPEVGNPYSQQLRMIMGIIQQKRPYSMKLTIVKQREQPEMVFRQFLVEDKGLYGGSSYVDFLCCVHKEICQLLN
inactive: vemurafenib -0.039 | [1] 0.027 | barasertib -0.002 | [2] -0.032 | volasertib -0.032 | [3] -0.011 | [4] -0.001 | [5] -0.009 | saracatinib 0.005 | sotrastaurin -0.025

RPAP1 (UniProt Q9BWH6)
UniProt Q9BWH6, sequence (Q9BWH6 whole entry, looked up): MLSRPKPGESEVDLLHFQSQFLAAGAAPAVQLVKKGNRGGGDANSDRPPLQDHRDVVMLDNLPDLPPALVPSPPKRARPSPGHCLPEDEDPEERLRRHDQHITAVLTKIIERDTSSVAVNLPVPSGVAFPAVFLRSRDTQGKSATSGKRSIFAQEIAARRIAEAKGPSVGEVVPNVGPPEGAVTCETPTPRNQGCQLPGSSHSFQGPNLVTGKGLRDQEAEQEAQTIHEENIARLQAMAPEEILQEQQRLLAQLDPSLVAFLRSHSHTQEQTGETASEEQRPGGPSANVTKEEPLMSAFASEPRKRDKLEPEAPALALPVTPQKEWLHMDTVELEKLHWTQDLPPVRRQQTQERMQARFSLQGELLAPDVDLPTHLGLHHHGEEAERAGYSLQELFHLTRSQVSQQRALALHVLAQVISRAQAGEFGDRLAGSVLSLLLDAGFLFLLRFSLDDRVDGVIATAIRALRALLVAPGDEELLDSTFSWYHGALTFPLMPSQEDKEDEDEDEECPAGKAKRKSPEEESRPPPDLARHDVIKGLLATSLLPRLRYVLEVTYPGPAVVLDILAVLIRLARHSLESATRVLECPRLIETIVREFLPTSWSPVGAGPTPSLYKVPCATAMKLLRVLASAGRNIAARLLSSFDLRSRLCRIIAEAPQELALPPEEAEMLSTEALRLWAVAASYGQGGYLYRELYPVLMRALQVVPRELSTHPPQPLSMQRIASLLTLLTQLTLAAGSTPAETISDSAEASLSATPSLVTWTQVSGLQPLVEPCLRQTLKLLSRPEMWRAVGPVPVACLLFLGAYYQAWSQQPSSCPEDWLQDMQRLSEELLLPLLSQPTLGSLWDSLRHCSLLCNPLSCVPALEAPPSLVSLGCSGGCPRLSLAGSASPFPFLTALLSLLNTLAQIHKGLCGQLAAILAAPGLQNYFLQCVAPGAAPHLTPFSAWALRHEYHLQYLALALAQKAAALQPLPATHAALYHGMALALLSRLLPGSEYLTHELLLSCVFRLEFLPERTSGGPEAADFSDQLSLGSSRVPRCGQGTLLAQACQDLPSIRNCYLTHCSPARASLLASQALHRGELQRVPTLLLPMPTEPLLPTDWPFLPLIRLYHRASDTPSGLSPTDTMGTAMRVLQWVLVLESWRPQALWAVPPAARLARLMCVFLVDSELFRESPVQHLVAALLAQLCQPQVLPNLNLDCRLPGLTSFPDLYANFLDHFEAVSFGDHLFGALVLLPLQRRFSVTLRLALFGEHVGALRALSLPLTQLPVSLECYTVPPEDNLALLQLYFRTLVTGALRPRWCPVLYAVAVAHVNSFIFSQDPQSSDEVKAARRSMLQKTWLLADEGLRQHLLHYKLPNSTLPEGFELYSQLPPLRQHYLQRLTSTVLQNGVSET
inactive: vemurafenib -0.008 | [1] -0.012 | barasertib 0.012 | [2] -0.028 | volasertib -0.053 | [3] 0 | [4] -0.031 | [5] 0.008 | saracatinib 0.02 | sotrastaurin 0.01

RETSAT (UniProt Q6NUM9)
UniProt Q6NUM9, sequence (Q6NUM9 whole entry, looked up): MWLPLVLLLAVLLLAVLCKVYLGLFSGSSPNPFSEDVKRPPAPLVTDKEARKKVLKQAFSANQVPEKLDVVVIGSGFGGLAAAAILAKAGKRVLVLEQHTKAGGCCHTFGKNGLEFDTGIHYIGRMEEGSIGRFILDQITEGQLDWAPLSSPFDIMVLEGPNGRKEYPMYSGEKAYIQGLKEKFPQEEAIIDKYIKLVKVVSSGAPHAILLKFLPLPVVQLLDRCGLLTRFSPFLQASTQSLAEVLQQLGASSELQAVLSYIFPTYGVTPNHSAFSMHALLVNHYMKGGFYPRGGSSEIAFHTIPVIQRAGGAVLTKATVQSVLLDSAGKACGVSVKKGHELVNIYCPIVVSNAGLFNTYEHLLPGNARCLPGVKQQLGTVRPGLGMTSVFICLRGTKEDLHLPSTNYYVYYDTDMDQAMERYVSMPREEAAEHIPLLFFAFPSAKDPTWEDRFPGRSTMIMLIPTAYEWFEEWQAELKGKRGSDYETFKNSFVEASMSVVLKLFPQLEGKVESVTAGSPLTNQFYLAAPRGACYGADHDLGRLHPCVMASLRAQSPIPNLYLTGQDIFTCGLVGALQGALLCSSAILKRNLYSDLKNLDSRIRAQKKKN
inactive: vemurafenib 0.115 | [1] 0.039 | barasertib 0.076 | [2] 0 | volasertib -0.087 | [3] -0.297 | [4] -0.318 | [5] 0.116 | saracatinib 0.108 | sotrastaurin -0.119

SEC62 (UniProt Q99442)
inactive: vemurafenib -0.024 | [1] 0.039 | barasertib 0.027 | [2] 0.017 | volasertib 0.011 | [3] 0 | [5] -0.12 | saracatinib -0.011 | sotrastaurin -0.04
active: [4] 0.373

SDHA (UniProt P31040)
UniProt P31040, sequence (P31040 whole entry, looked up): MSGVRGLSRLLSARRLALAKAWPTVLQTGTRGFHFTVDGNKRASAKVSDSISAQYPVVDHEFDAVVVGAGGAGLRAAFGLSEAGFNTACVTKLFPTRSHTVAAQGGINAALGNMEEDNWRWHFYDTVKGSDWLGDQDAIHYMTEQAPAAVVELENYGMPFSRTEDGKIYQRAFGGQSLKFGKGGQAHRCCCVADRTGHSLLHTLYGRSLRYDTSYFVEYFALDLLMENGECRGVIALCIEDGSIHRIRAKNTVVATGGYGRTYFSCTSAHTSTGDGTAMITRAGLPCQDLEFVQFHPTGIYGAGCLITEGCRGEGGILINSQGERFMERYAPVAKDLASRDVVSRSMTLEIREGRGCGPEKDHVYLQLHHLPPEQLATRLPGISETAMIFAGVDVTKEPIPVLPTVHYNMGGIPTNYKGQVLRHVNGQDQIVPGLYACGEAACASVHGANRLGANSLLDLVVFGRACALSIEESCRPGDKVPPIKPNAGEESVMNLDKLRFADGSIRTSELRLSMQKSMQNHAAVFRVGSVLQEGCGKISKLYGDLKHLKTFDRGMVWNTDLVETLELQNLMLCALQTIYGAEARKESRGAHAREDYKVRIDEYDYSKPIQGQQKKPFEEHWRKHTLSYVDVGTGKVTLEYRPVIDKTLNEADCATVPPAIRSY
inactive: vemurafenib 0.042 | [1] 0.018 | barasertib -0.032 | [2] -0.004 | volasertib 0.002 | [3] -0.003 | [4] -0.022 | [5] 0.02 | saracatinib -0.02 | sotrastaurin 0.005

RPL8 (UniProt P62917)
inactive: vemurafenib -0.055 | [1] 0.013 | barasertib -0.042 | [2] -0.09 | volasertib -0.012 | [3] 0.021 | [4] 0.208 | [5] -0.014 | saracatinib -0.009 | sotrastaurin -0.038

RNASEH2B (UniProt Q5TBB1)
inactive: vemurafenib -0.008 | [1] 0.034 | barasertib -0.035 | [2] -0.056 | volasertib -0.044 | [3] -0.001 | [4] 0.026 | [5] -0.101 | saracatinib -0.022 | sotrastaurin 0.062

RAB27A (UniProt P51159)
UniProt P51159, sequence (P51159 whole entry, looked up): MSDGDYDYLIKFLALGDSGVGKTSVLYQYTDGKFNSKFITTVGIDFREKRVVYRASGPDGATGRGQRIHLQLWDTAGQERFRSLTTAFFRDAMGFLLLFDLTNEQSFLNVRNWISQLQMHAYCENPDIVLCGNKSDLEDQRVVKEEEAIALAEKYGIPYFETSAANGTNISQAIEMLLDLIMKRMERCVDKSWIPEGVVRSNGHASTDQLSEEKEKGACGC
active: [4] 0.679
inactive: vemurafenib -0.037 | [1] -0.024 | barasertib 0.012 | [2] -0.056 | volasertib -0.082 | [3] 0.034 | [5] -0.048 | saracatinib 0.021 | sotrastaurin 0.001

RPN2 (UniProt P04844)
inactive: vemurafenib 0.009 | [1] 0.008 | barasertib 0.019 | [2] 0 | volasertib 0.003 | [3] -0.003 | [4] -0.084 | [5] 0.033 | saracatinib 0.008 | sotrastaurin 0.008

RPS29 (UniProt P62273)
inactive: vemurafenib -0.005 | [1] 0.039 | barasertib -0.034 | [2] -0.028 | volasertib 0.078 | [3] 0.109 | [5] -0.262 | saracatinib -0.007 | sotrastaurin -0.133
active: [4] 1.01

RAPGEF2, A0A2R8YGD3
inactive: vemurafenib 0 | [1] 0.013 | barasertib 0.144 | [2] 0.093 | volasertib -0.015 | [3] -0.029 | [4] 0.325 | [5] 0.05 | saracatinib 0.01 | sotrastaurin -0.003

SCO2 (UniProt O43819)
UniProt O43819, sequence (O43819 whole entry, looked up): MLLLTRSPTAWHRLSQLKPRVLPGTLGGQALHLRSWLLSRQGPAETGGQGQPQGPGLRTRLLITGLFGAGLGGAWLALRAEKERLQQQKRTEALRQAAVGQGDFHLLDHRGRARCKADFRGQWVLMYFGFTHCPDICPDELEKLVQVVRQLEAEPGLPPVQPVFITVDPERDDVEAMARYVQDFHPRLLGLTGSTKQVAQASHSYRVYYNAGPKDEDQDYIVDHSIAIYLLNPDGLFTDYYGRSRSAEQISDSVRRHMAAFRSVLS
inactive: vemurafenib -0.064 | [1] 0.054 | barasertib 0.019 | [2] -0.075 | volasertib -0.028 | [3] -0.087 | [4] -0.235 | [5] 0.076 | saracatinib -0.046 | sotrastaurin 0.003

RBM4 (UniProt Q9BWF3)
UniProt Q9BWF3, sequence (Q9BWF3 whole entry, looked up): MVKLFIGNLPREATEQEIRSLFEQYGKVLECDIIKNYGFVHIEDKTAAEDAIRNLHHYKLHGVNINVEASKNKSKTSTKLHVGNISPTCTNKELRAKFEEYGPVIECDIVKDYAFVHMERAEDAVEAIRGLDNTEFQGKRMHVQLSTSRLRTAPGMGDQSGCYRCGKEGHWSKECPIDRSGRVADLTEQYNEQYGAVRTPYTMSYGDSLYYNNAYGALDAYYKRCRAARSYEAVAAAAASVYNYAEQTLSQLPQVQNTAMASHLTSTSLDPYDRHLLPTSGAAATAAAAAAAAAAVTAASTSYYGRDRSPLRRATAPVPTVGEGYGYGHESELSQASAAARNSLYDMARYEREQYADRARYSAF
inactive: vemurafenib -0.013 | [1] -0.042 | barasertib 0.023 | [2] -0.053 | volasertib -0.032 | [3] 0.045 | [5] -0.044 | saracatinib -0.013 | sotrastaurin -0.015
active: [4] 0.344
